IDE exosite FP = exo-site inhibitors of human insulin-degrading enzyme. P14735. AID 1259349. purified IDE, FL-6b probe fluorescence polarization; active compounds read low. z-score at 20 µM. actives 6.3% (n = 17,000);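 active = z-score of -3 or lower, meaning strong loss of probe binding signal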;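 note: His-tagged human IDE residues 42-1019 made in E. coli with 30 nM FL-6b probe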
The depositor's hits bear a star; ! = a repeat was not active. This excerpt belongs to a sample that is enriched for hits.

COc1cccc(C#Cc2ccc([C@H]3[C@H](C#N)N(C(=O)C4CC4)[C@H]3CO)cc2)c1 was read as IDE exosite FP -1.93.
For O=C(c1cnccn1)N1CC(=O)N2[C@H](CO)[C@@H](c3ccc(-c4ccc(F)cc4)cc3)[C@H]2C1 the results were IDE exosite FP 0.961.
For O=C(CN1CCOCC1)NC[C@@H]1N[C@@H](CO)[C@H]1c1ccc(-c2ccccc2)cc1 the results were IDE exosite FP -0.531.
For COc1ccccc1-c1ccc([C@H]2[C@@H](CO)N[C@@H]2CNC(=O)C2CC2)cc1 the results were IDE exosite FP -4.17*.
Screening COc1cccc(-c2ccc(C3[C@@H]4CN(Cc5cccc(F)c5)C[C@H]3N4)cc2)c1 (stereo not given in full) returned IDE exosite FP -1.13.
Cc1cccc(S(=O)(=O)N2CCCCN3[C@@H](CO)[C@H](c4ccc(-c5ccncc5)cc4)[C@@H]3C2)c1 was read as IDE exosite FP 1.62.
COCC#Cc1ccc([C@H]2[C@@H](CO)N3C(=O)CN(C(=O)C4CCOCC4)C[C@H]23)cc1 was read as IDE exosite FP 5.15.
`COc1ccc(S(=O)(=O)Nc2ccc3c(c2)C(=O)N([C@@H](C)CO)C[C@@H](C)[C@@H](CN(C)C(=O)Nc2c(C)noc2C)OCCCC[C@@H](C)O3)cc1` gave IDE exosite FP 1.13.
Screening O=C(c1cccc(F)c1)N1CC(=O)N2[C@H](C1)[C@H](c1ccc(-c3ccccc3)cc1)[C@@H]2CO returned IDE exosite FP 3.68.
COc1ccc(-c2ccc([C@@H]3[C@@H](CO)N4C(=O)CN(C(=O)C5CCC5)C[C@H]34)cc2)cc1 was read as IDE exosite FP -0.21.
Screening CCCC#Cc1ccc([C@H]2[C@@H](CO)N(C(=O)NC(C)C)[C@H]2CNC(C)=O)cc1 returned IDE exosite FP -0.7.
COc1cccc(CN2CC3(CCN(C)CC3)c3c([nH]c4cc(OC)ccc34)[C@H]2CO)c1 was read as IDE exosite FP -1.12.
COc1ccccc1-c1ccc([C@@H]2[C@@H](CO)N3CCCCN(C(=O)c4cccnc4)C[C@H]23)cc1 was read as IDE exosite FP 0.0789.
Cc1ccc(-c2ccc([C@H]3[C@@H](CO)N4C(=O)CN(C(=O)Nc5ccc(F)cc5)C[C@H]34)cc2)cc1 was read as IDE exosite FP 1.58.
Screening CCC(=O)NC[C@@H]1[C@@H](c2ccccc2)[C@H](CO)N1C(=O)C1CCC1 returned IDE exosite FP 3.07.
`COc1ccccc1-c1ccc([C@H]2[C@@H](C#N)N(C(=O)C3CCC3)[C@@H]2CO)cc1` gave IDE exosite FP -4.77*.
`COCC(=O)N1CC(=O)N2[C@@H](CO)[C@@H](c3ccc(-c4ccccc4F)cc3)[C@@H]2C1` gave IDE exosite FP -1.07.
O=C(NC[C@H]1[C@H](c2ccccc2)[C@H](CO)N1C(=O)Cc1ccncc1)C1CCC1 was read as IDE exosite FP -0.43.
O=C(CC1CC1)N1CC(=O)N2[C@H](CO)[C@@H](c3ccc(C#Cc4ccc(F)cc4)cc3)[C@H]2C1 was read as IDE exosite FP 0.266.
`N#Cc1cccc(-c2ccc(C3[C@@H]4CN(C(=O)C5CCOCC5)C[C@H]3N4)cc2)c1` (stereo not given in full) gave IDE exosite FP 1.
Screening COc1cccc(-c2ccc([C@H]3[C@H]4CN(C(=O)CN5CCOCC5)CC(=O)N4[C@H]3CO)cc2)c1 returned IDE exosite FP -2.97.
For COc1ccc(-c2ccccc2[C@@H]2[C@@H](C#N)N(C(=O)C3CCOCC3)[C@H]2CO)cc1 the results were IDE exosite FP 0.81.
For O=C(C1CCOCC1)N1CC(=O)N2[C@H](CO)[C@@H](c3ccc(C#CCc4ccccc4)cc3)[C@@H]2C1 the results were IDE exosite FP -0.28.
Screening COc1ccc(-c2ccc([C@H]3[C@@H](CO)N4CCCCN(C(=O)NC(C)C)C[C@@H]34)cc2)cc1 returned IDE exosite FP -6.29*.
For O=C(c1ccc(F)cc1)N1CC(=O)N2[C@H](C1)[C@@H](c1ccc(C3=CCCC3)cc1)[C@@H]2CO the results were IDE exosite FP 6.42.
O=C(C1CC1)N1CC2(C1)[C@H](c1ccccc1)[C@@H](CO)N2S(=O)(=O)c1ccccc1 was read as IDE exosite FP 1.11.
For CCCNC(=O)N1CC(=O)N2[C@H](CO)[C@@H](c3ccc(C#CCC4CCCC4)cc3)[C@@H]2C1 the results were IDE exosite FP 0.932.
For COc1ccccc1-c1ccc([C@@H]2[C@@H](C#N)N(C(=O)C3CCC3)[C@@H]2CO)cc1 the results were IDE exosite FP -12.2*.
Screening CCC(=O)N1CCCCN2[C@H](CO)[C@@H](c3ccc(C#Cc4cccnc4)cc3)[C@@H]2C1 returned IDE exosite FP -5.19*.
Screening C[C@H](CO)N1C[C@H](C)[C@@H](CN(C)C(=O)c2ccccc2)Oc2ncc(C#Cc3ccccc3)cc2C1=O returned IDE exosite FP -2.16.
O=C(C1CCC1)N1CCCCN2[C@H](C1)[C@@H](c1ccc(C#CC3(O)CCCC3)cc1)[C@@H]2CO was read as IDE exosite FP -1.08.
COCC(=O)N1CC(=O)N2[C@@H](CO)[C@H](c3ccc(C#CCc4ccccc4)cc3)[C@@H]2C1 was read as IDE exosite FP -0.162.
`O=C(CN1CCOCC1)N1CCCCN2[C@H](C1)[C@H](c1ccc(/C=C/c3ccccc3)cc1)[C@@H]2CO` gave IDE exosite FP -8.16*.
O=C(Cc1cccnc1)N1CC(=O)N2[C@H](C1)[C@H](c1ccc(C3=CCCC3)cc1)[C@@H]2CO was read as IDE exosite FP 2.61.
For CN(C)CC(=O)N1[C@H](CO)[C@H](c2ccccc2-c2cccc(C(=O)N(C)C)c2)[C@@H]1C#N the results were IDE exosite FP 1.26.
For N#C[C@H]1[C@H](c2ccc(-c3ccccc3F)cc2)[C@H](CO)N1C(=O)C1CCC1 the results were IDE exosite FP -3.1*.
Screening C/C=C/c1ccc([C@H]2[C@H](CO)N(C(=O)CC)[C@H]2CN(C)S(C)(=O)=O)cc1 returned IDE exosite FP 3.2.
`OC[C@@H]1[C@H](c2ccc(/C=C/c3ccccc3)cc2)[C@H]2CN(Cc3cccnc3)CCCCN12` gave IDE exosite FP -5.37*.
For COc1ccccc1C#Cc1ccc([C@H]2[C@@H](C#N)N(C(=O)C3CCC3)[C@H]2CO)cc1 the results were IDE exosite FP -4.87*.
Screening CCN(C[C@H]1[C@H](c2ccccc2)[C@@H](CO)N1S(C)(=O)=O)C(=O)C1CCC1 returned IDE exosite FP 3.04.
For C[C@H]1CC=CC[C@H](c2ccccc2)NC(=O)[C@H](C)N(C)C(=O)c2ccccc2O1 (mixture of isomers) the results were IDE exosite FP 1.45.
Screening COc1cccc(S(=O)(=O)N2CCCCN3[C@H](CO)[C@@H](c4ccc(-c5cncnc5)cc4)[C@@H]3C2)c1 returned IDE exosite FP -0.616.
`COc1ccc(C#Cc2ccc([C@H]3[C@H](CO)N4C(=O)CN(C(=O)c5cccnc5)C[C@@H]34)cc2)cc1` gave IDE exosite FP -0.482.
